Data: PubChem BioAssay
The source made the active and inactive calls. Unless noted, the rule behind the calls is not given here.

Key:
[1] = system: Wnt5a (protein binding on small-molecule microarray); test: small molecules binding Wnt5a protein – biophysical, small-molecule microarray, 635/667 nm fluorescence, primary screen (AID 1142); conditions: 635 nm fluorescence, higher = more signal;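 note: fluorescence read at 667 nm with signal to noise per printed feature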
[2] = ATP-based viability of Huh7 replicon cells – cell-based, CellTiter-Glo luminescence, basal, 48 h, cytotoxicity control for HCV replication inhibitor project, primary screen (AID 1143); conditions: higher = more signal, called active from +8 up or from −8 down;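 note: Huh7 hepatoma cells carrying a hepatitis C replication reporter with no stimulus; test concentration not given here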
[3] = Pseudomonas biofilm growth suppression – PAO1 strain, BacTiter-Glo luminescence, LB-PBS, primary screen (AID 1144); conditions: P. aeruginosa PAO1 biofilm, 12 h, higher = more signal
[4] = basal CRE-LacZ reporter activity in PC12 – cell-based, unstimulated, primary screen (AID 1145); conditions: no forskolin, luminescence, 4.5 h, higher = more signal, called active from +8 up or from −8 down
[5] = forskolin-driven CRE-LacZ activity in PC12 – cell-based, CRE-LacZ reporter, forskolin-stimulated, primary screen (AID 1146); conditions: luminescence, 4.5 h, higher = more signal, called active from +8 up or from −8 down;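 note: PC12 cells with 6xCRE LacZ reporter stimulated by forskolin 10 µM; beta-galactosidase reporter signal reflecting CREB driven transcription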
[6] = target: Streptavidin (Streptomyces avidinii) (UniProt P22629); test: compounds binding control protein streptavidin – biophysical, small-molecule microarray, 635/667 nm fluorescence, artefact control for SMM compound annotation, primary screen (AID 1147); conditions: higher = more signal;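 note: signal reflects streptavidin binding to arrayed compounds as a control protein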
Chain of Streptavidin (Streptomyces avidinii) (P22629 whole entry, looked up): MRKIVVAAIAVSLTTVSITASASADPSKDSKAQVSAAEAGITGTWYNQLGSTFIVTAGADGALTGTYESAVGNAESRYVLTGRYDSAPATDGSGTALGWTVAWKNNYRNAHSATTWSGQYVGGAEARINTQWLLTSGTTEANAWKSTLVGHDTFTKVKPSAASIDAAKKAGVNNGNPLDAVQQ

[7] = probe aInhba binding on compound microarray – biochemical, small-molecule microarray, 635/667 nm fluorescence, primary screen (AID 1148); conditions: higher = more signal;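 note: score merges 667nm spot fluorescence with signal-to-noise for antibody binding to printed compounds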
Torsin-1A (Homo sapiens) [8] = target: Torsin-1A (Homo sapiens) (UniProt O14656); test: TOR1A wild-type binding on microarray – cell lysate, small-molecule microarray, lysate, 635/667 nm, primary screen (AID 1149); conditions: COS7 hTOR1A-WT lysate, 635 nm fluorescence, higher = more signal
Chain of Torsin-1A (Homo sapiens) (O14656 whole entry, looked up): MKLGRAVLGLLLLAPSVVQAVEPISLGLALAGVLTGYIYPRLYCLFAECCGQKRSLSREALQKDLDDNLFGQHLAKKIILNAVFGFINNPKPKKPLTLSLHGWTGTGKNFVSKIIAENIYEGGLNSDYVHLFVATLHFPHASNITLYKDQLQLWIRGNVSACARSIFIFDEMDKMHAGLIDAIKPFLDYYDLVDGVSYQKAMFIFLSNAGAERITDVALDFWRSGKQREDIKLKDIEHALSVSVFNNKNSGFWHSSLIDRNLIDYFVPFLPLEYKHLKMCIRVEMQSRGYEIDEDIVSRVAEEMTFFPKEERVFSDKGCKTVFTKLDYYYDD

Torsin-1A (Homo sapiens) [9] = target: Torsin-1A (Homo sapiens) (UniProt O14656); test: torsin A mutant lysate binding on microarrays – cell lysate, small-molecule microarray, COS7 lysate, 635/667 nm fluorescence, primary screen (AID 1150); conditions: COS7 hTOR1A mutant lysate, 635 nm fluorescence, higher = more signal;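 note: score pools 667 nm emission and signal to noise measuring lysate protein binding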
[10] = system: Sonic hedgehog protein (Shh); test: Sonic hedgehog microarray binding compounds – biochemical, small-molecule microarray, 635/667 nm fluorescence, primary screen (AID 1151); conditions: 635 nm fluorescence, higher = more signal;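 note: Shh protein binding to compounds spotted on small-molecule microarray slides; score combines spot fluorescence intensity with signal-to-noise across triplicate slides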

| SMILES | composite z-score [1] | z-score [2] | z-score [3] | z-score [4] | z-score [5] | composite z-score [6] | composite z-score [7] | composite z-score (Torsin-1A (Homo sapiens) [8]) | composite z-score (Torsin-1A (Homo sapiens) [9]) | composite z-score [10] |
| --- | --- | --- | --- | --- | --- | --- | --- | --- | --- | --- |
| COCCCNC(=O)[C@@H]1c2ccccc2C(=O)N(Cc2ccccc2OC)[C@H]1c1ccc(CO)cc1 | 0.924 | -4.79 (inactive) | -2.25 (inactive) | -0.502 (inactive) | 0.715 (inactive) | -0.665 | -0.0136 | 0.825 | -0.206 | 2.03 |
| O=C1C2C=CC(C(O)c3ccc(-c4ccccc4)s3)N(Nc3ccccc3)C2C(=O)N1c1ccccc1 (stereo not given) | 0.155 | -0.514 (inactive) | -1.25 (inactive) | 0.0569 (inactive) | 0.117 (inactive) | 0.908 | 0.0183 | -0.499 | 1.21 | 0.0134 |
| C=C(CCCC)C(=O)CC[C@@H](OC(C)=O)c1ccc(CO)o1 | 0.52 | -1.56 (inactive) | -0.905 (inactive) | -0.35 (inactive) | 0.516 (inactive) | -0.918 | -0.154 | -0.0372 | 0.232 | 1.95 |
| Cc1c(NC(=O)/C(C#N)=C/c2cccc([N+](=O)[O-])c2)c(=O)n(-c2ccccc2)n1C | 0.233 | -3.67 (inactive) | -1.97 (inactive) | -0.554 (inactive) | -1.47 (inactive) | 0.891 | -0.0774 | 0.659 | 1.12 | 0.478 |
| OCCCC1=CC(C2CC2)N(Cc2cccc(OC(F)(F)F)c2)CC1 (stereo not given) | -0.416 | -0.28 (inactive) | 0.129 (inactive) | 0.0882 (inactive) | 0.0103 (inactive) | -0.753 | -0.213 | -0.176 | -0.773 | 1 |
| C[C@H]1C2[C@H](Cc3ccccc3)NC(=O)[C@]23C(=O)NCC(=O)N2CCC[C@H]2C(=O)NC/C=C/CCC/C=C/C3[C@@H]2O[C@]12C (stereo not given in full) | -0.376 | -1.02 (inactive) | 0.785 (inactive) | 1.32 (inactive) | -1.25 (inactive) | -1.3 | -0.179 | -0.793 | -0.333 | 0.468 |
| COC(=O)[C@@]1(Cc2ccccc2)[C@H]2c3cc(C(=O)N(C)C)n(Cc4ccc(OC)c(OC)c4)c3C[C@H]2CN1C(=O)c1ccccc1 | 1.15 | -2.81 (inactive) | 0.655 (inactive) | 0.394 (inactive) | 0.786 (inactive) | 1.43 | 0.498 | 0.406 | 1.16 | -0.735 |
| CCOC(=O)C[C@H]1[C@H](OC(=O)c2ccc(-c3ccccc3)cc2)[C@@H](NC(=O)c2ccccc2)c2cc(OCCCO)ccc2N1C(=O)c1ccc2ccccc2n1 | 0.278 | 0.775 (inactive) | 0.577 (inactive) | -0.882 (inactive) | -0.127 (inactive) | 0.255 | 0.368 | 0.181 | 0.757 | -0.0315 |
| O=C(NCCN1CCOCC1)[C@@H]1c2ccccc2C(=O)N(Cc2cc(C(F)(F)F)cc(C(F)(F)F)c2)[C@H]1c1ccc(CO)cc1 | 0.556 | -0.0199 (inactive) | 0.623 (inactive) | 0.468 (inactive) | -0.713 (inactive) | -0.601 | 0.0154 | -0.027 | 0.133 | -0.211 |
| C[N+](C)(C)CCCC[C@@H]1NC(=O)[C@@H]2C[C@H](C(=O)NCCCCCN)[C@H](c3ccc(O)cc3)N2C1=O | 0.557 | -0.496 (inactive) | -0.771 (inactive) | 0.143 (inactive) | -0.441 (inactive) | 1.49 | 0.491 | 0.632 | 0.659 | 1.61 |
| CCCNC(=O)[C@@H]1c2ccccc2C(=O)N(Cc2ccccc2OC)[C@H]1c1ccc(CO)cc1 | 0.304 | -0.67 (inactive) | 0.376 (inactive) | 0.001 (inactive) | -0.312 (inactive) | 0.867 | -0.0066 | -0.3 | 0.889 | 1.52 |
| Cc1ccc([C@H]2C(C(=O)O)=CCN2S(=O)(=O)c2ccc(C)cc2)cc1 | -0.171 | -0.849 (inactive) | 0.668 (inactive) | -0.48 (inactive) | -0.119 (inactive) | 0.468 | 0.0108 | 0.593 | 0.435 | 0.0688 |
| C=C(CCCC)/C(=C/C[C@@H](OC(C)=O)c1ccccc1OCCO)c1cc(C(=O)OC)ccc1OC | -0.115 | -0.774 (inactive) | -0.341 (inactive) | 16 (active) | -1.14 (inactive) | -0.478 | -0.15 | 0.0851 | 0.0547 | 0.566 |
| C=CCN1C(=O)[C@]2(O[C@H](CCO)[C@@H]([Si](C)(C)c3ccc(OC)cc3)[C@@H]2C)c2cc(N(C=O)c3ccccc3)ccc21 | -0.223 | -7.67 (inactive) | -0.2 (inactive) | 32.2 (active) | -3.14 (inactive) | 0.0699 | -0.082 | -0.376 | 0.0507 | 0.572 |
| CC(C)CN1C(=O)[C@@]2(c3ccc([N+](=O)[O-])cc3)CC(=O)N(C3CCCCC3)[C@@H]2c2ccc(CO)cc21 | -0.409 | -0.159 (inactive) | -0.927 (inactive) | -0.502 (inactive) | 0.241 (inactive) | -0.471 | -0.237 | -1.32 | -1.67 | -0.939 |
| COc1ccc([Si](C)(C)[C@@H]2[C@@H](CCO)O[C@]3(C(=O)N(Cc4cccc(N5CCOC5=O)c4)c4ccccc43)[C@H]2C)cc1 | 0.183 | -5.47 (inactive) | -0.631 (inactive) | 8.62 (active) | -0.905 (inactive) | 0.424 | 0.0569 | 0.531 | 0.226 | 0.529 |
| CC(C)N1CC=CC23O[C@@H]4C=CCOC(=O)[C@@H]4[C@H]2C(=O)N(CCCCCO)[C@@H]3C1=O (stereo not given in full) | -0.094 | -1.27 (inactive) | -1.56 (inactive) | -1.72 (inactive) | -0.679 (inactive) | -0.48 | -0.152 | -0.167 | 1.09 | 0.0095 |
| COC(=O)c1c(CC[C@@H](CO)NC(=O)NCCc2c[nH]c3ccccc23)oc(C(=O)Cc2ccccc2)c1C(=O)OC | -0.229 | -0.195 (inactive) | 0.604 (inactive) | 1.37 (inactive) | -0.713 (inactive) | -0.322 | -0.188 | 0.207 | 0.0487 | 0.0213 |
| O=C(NC1CC1)[C@@H]1c2ccccc2C(=O)N(Cc2cc(F)cc(C(F)(F)F)c2)[C@H]1c1ccc(CO)cc1 | 0.518 | -0.335 (inactive) | -0.435 (inactive) | 0.001 (inactive) | 0.162 (inactive) | -0.685 | -0.0468 | 0.517 | 0.543 | -0.296 |
| COc1cc2c(cc1O)C(c1cccs1)N(Cc1ccc([N+](=O)[O-])o1)CC2 (stereo not given) | 0.207 | -1.37 (inactive) | -0.371 (inactive) | 0.209 (inactive) | -0.543 (inactive) | 1.32 | 0.167 | 0.426 | -0.155 | -0.951 |
| [N-]=[N+]=Nc1ccccc1[C@H]1OC(c2ccc(OCCCO)cc2)=N[C@@]1(Cc1ccccc1)C(=O)N1CCOCC1 | 0.267 | -4.05 (inactive) | -0.622 (inactive) | -0.0341 (inactive) | -1.62 (inactive) | 2.01 | 0.554 | 0.124 | 0.212 | 0.672 |
| COCC(=C=CC[C@H](O)c1cccc(OCCO)c1)C[C@H](O)c1cc(Cl)cc(Cl)c1O | 0.556 | -0.465 (inactive) | -0.494 (inactive) | 10 (active) | 0.32 (inactive) | -0.128 | 0.0104 | 1.06 | 0.878 | 1.77 |
| COC(=O)[C@@]1(CCC(=O)OC(C)(C)C)N=C(c2ccc(OCCCO)cc2)O[C@H]1c1ccccc1 | 0.762 | -3.61 (inactive) | -0.24 (inactive) | 2.25 (inactive) | -2.12 (inactive) | -0.888 | 0.0319 | -0.831 | -0.275 | 0.443 |
| COC(=O)[C@@]1(Cc2ccccc2)[C@H]2c3cc(C(=O)N4CCCC4)n(Cc4c(CO)[nH]cc(C)c4=O)c3C[C@H]2CN1C(=O)c1ccccc1 | 0.652 | 0.0519 (inactive) | -0.0914 (inactive) | 0.0109 (inactive) | 0.473 (inactive) | 1.01 | -0.101 | 0.4 | 0.491 | -0.547 |
| COc1cc(CO)cc(I)c1O[C@H]1C=C(C(=O)NCCO)C[C@@H](N(C(=O)c2cc3ccccc3oc2=O)C2CCCCCC2)[C@@H]1O | 0.021 | -2.46 (inactive) | -0.269 (inactive) | -0.153 (inactive) | -0.94 (inactive) | 0.0378 | -0.157 | -0.113 | 0.347 | 1.33 |
| C[N+](C)(C)CCCC[C@@H]1NC(=O)[C@H]2C[C@@H](C(=O)NCCCCCCNC(=O)CS)[C@@H](c3ccc(O)cc3)N2C1=O | -0.195 | -0.798 (inactive) | -0.15 (inactive) | -0.947 (inactive) | -0.549 (inactive) | -1.48 | -0.024 | 2.12 | 1.3 | 0.801 |
| CC1CC/C=C\[C@H]2OC34C=CCN(Cc5ccccc5)C(=O)[C@H]3N(C(C)CO)C(=O)[C@@H]4C2C(=O)O1 (stereo not given in full) | -0.125 | 0.0111 (inactive) | 0.647 (inactive) | 1.68 (inactive) | -0.0203 (inactive) | -0.556 | -0.0822 | -0.859 | -0.119 | 0.473 |
| COC(=O)C(CC#Cc1ccc2c(c1)[C@]1(C(=O)N2)[C@H](c2ccccc2OCCO)N2[C@H](c3ccccc3)[C@H](c3ccccc3)OC(=O)[C@H]2[C@@H]1C(N)=O)C(=O)OC | 0.136 | -5.98 (inactive) | 0.502 (inactive) | -0.0515 (inactive) | 1.02 (inactive) | 1.5 | 1.26 | 0.412 | 0.434 | 0.111 |
| N#Cc1ccc(C(O)C2C=CC3C(=O)N(c4ccccc4)C(=O)C3N2Nc2ccccc2F)cc1 (stereo not given) | 0.286 | -2.92 (inactive) | -0.826 (inactive) | -0.107 (inactive) | -0.852 (inactive) | 0.0289 | -0.0986 | -0.291 | -0.301 | -0.234 |
| O=C1C2C=CC(C(O)c3cc(C(F)(F)F)cc(C(F)(F)F)c3)N(Nc3ccccc3)C2C(=O)N1c1ccccc1 (stereo not given) | 0.0943 | -1.01 (inactive) | -1.35 (inactive) | -0.326 (inactive) | 0.501 (inactive) | -0.374 | -0.0136 | 0.702 | 1.18 | -0.857 |
